In PubChem BioAssay (NCI):
Compounds without any hit were thinned out: in the full panel of roughly 83,000, 20% have a hit.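 The endpoint reported here, percent growth, reads 100 for growth as untreated, 0 for no net growth and -100 for all cells dead.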 Values without a mark were called inactive. Activity calls are given as the source filed them. The calls were made as follows: active = growth percent below 10; inactive = the rest.

Tests used:
Test in all cases: NCI-60 one-dose screen, 48 h (100 = growth as untreated, 0 = no growth, -100 = all killed)
Details in all cases: 10 µM unless noted
SR leukemia = test system: SR leukemia
RPMI-8226 leukemia = test system: RPMI-8226 leukemia
OVCAR-8 ovarian = test system: OVCAR-8 ovarian
OVCAR-4 ovarian = test system: OVCAR-4 ovarian
SK-OV-3 ovarian = test system: SK-OV-3 ovarian
IGROV1 ovarian = test system: IGROV1 ovarian
OVCAR-3 ovarian = test system: OVCAR-3 ovarian
HS 578T breast = test system: HS 578T breast
NCI/ADR-RES ovarian = test system: NCI/ADR-RES ovarian
OVCAR-5 ovarian = test system: OVCAR-5 ovarian

| Structure (SMILES) | growth (SR leukemia) | growth (RPMI-8226 leukemia) | growth (OVCAR-8 ovarian) | growth (OVCAR-4 ovarian) | growth (SK-OV-3 ovarian) | growth (IGROV1 ovarian) | growth (OVCAR-3 ovarian) | growth (HS 578T breast) | growth (NCI/ADR-RES ovarian) | growth (OVCAR-5 ovarian) [%] |
| --- | --- | --- | --- | --- | --- | --- | --- | --- | --- | --- |
| CCC(c1ccc(OC)cc1)C(CC)c1ccc(O)c(CN2CCCCC2)c1 (stereo not drawn) | -3.74% (active) | 5.83% (active) | 80.4% | 67.1% | 84.9% | 69.6% | 73.9% | 79% | 60.9% | – |
| Cn1cc(-c2nc(-c3cn(C)c4ncccc34)cs2)c2cc(F)ccc21 | 22.4% | 38% | 54.6% | – | 57.4% | 44.2% | – | 76.4% | 10.8% | 56.3 |
| CCN(CC)C(=O)CCCCCn1c2ccccc2c2c3c(c4c5ccccc5[nH]c4c21)C(=O)N(O)C3=O | 5.8% (active) | 16.1% | 20.8% | 56.6% | 79.5% | 27.6% | 46.5% | 71.1% | 12.7% | – |
| COc1cccc(-c2nn(-c3ccccc3)cc2-c2ccnc(NCCNS(=O)(=O)c3ccc(Cl)cc3)c2)c1 | -5.49% (active) | 9% (active) | 31.1% | 35.9% | 44.9% | 39.3% | 40.6% | 54.3% | 27.9% | – |
| COC(=O)CCCCCn1c2ccccc2c2c3c(c4c5ccccc5[nH]c4c21)C(=O)N(O)C3=O | 11.3% | 22.4% | 31.2% | – | 70.2% | 19.5% | – | 84.5% | 23.1% | 86.6 |
| NC1=NN(c2ccccc2)C(=O)/C1=C/c1ccc(Cl)cc1 | 94.2% | 94.8% | 99% | 109% | 96.3% | 99.4% | 108% | 106% | 103% | – |
| CCCCC[C@H]1CC=C2C(=O)C(Cl)=C[C@@H]2CC=CCCCC(=O)O[C@@H](CCCCC)CC=C2C(=O)C(Cl)=C[C@@H]2CC=CCCCC(=O)O[C@@H](CCCCC)CC=C2C(=O)C(Cl)=C[C@@H]2CC=CCCCC(=O)O1 | 6.25% [8 µM] (active) | 2.73% [8 µM] (active) | -17.1% [8 µM] (active) | 59.9% [8 µM] | 120% [8 µM] | 36% [8 µM] | 17.3% [8 µM] | 78% [8 µM] | 96.2% [8 µM] | – |
| O=C(O)c1cccc2c1Cc1cc([N+](=O)[O-])ccc1-2 | 89% | 100% | 108% | – | 107% | 92.3% | 115% | 95% | 100% | 106 |
| C/C(=N\Nc1ccc2ccccc2n1)c1ccccn1 | 6.18% (active) | 1.84% (active) | 6.43% (active) | 21.2% | 24.7% | -2.71% (active) | 8.54% (active) | 49% | 1.66% (active) | – |
| COc1ccc2[nH]cc(-c3nc(-c4c[nH]c5ncccc45)cs3)c2c1 | -7.54% (active) | 40.9% | 44.8% | – | 41.4% | 30.7% | 50.6% | 57.5% | 47% | 81.5 |
| CC(=O)O[C@H]1CC[C@@]2(C)[C@@H](CC[C@@H]3[C@@H]2CC(=O)[C@@]2(C)[C@H]3C[C@@H](C3CCCC3=O)[C@@H]2C(C)=O)C1 (stereo partly drawn) | 87.9% | 91.2% | 98.9% | – | 107% | 98.1% | 115% | 108% | 104% | 107 |
| CC1(C)NC2=C(C(Nc3cccnc3)N1)C(c1ccc([N+](=O)[O-])cc1)C(C(=O)c1ccc(N=[N+]=[N-])cc1)O2 (stereo not drawn) | 102% | 115% | 101% | – | 108% | 104% | 110% | 102% | 109% | 97.6 |
| COC(=O)[C@]12CC[C@@H](C(C)=O)[C@@H]1[C@H]1CC[C@@H]3[C@@]4(C)C/C(=C/c5cccnc5)C(=O)C(C)(C)[C@@H]4CC[C@@]3(C)[C@]1(C)CC2 | 12.3% | 2.88% (active) | 38.7% | – | 93.7% | 85.8% | – | 74.8% | 52.5% | 114 |
| O=C1CCC/C=C\C[C@H]2C=C(Cl)C(=O)/C2=C/C[C@H](CCCCC(F)(F)F)OC(=O)CCC/C=C\C[C@H]2C=C(Cl)C(=O)/C2=C/C[C@H](CCCCC(F)(F)F)O1 | -14.6% [7.5 µM] (active) | -14.9% [7.5 µM] (active) | -4.7% [7.5 µM] (active) | 19.7% [7.5 µM] | -2.87% [7.5 µM] (active) | -48.2% [7.5 µM] (active) | -81.3% [7.5 µM] (active) | 21.8% [7.5 µM] | 12.5% [7.5 µM] | – |
